This is an account of results in PubChem BioAssay AID1259417 (TB Discovery Research, Infectious Disease Research Institute, 2018).

The campaign covered roughly 1,100 compounds. About 760 (69%) were called active. How the calls were made is not given here. So high a share suggests a set chosen from earlier hits. Some of the results follow.

The nature of the assay: M. tuberculosis growth inhibition, HTS (AID 1259417).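 Further: bacteria grown with compound for 5 days at 37 °C.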 The conditions noted are these: stronger effect = higher value, concentration not given here.
The mark [1] stands for this setting: M. tuberculosis DsRed fluorescence growth inhibition.
Where [2] appears, read: M. tuberculosis growth inhibition.

In general, inhibition refers to the relative decrease from the control value, in per cent. Consider `Brc1c(OCCCn2ccnc2)ccc2ccccc12`, for which the inhibition was 98.3% (active) under setting [1] and 99% under setting [2].
For the molecule `CC(=NNc1nc(C)c(C)s1)c1ccc(Br)cc1`, the inhibition by setting is: under setting [1], 96.2% (active); under setting [2], 89.4%.
For `Brc1ccc(-c2nn(-c3ccccc3)cc2CNCc2ccccc2)cc1` the same measures were 23.1% (active) and 39.4%.
Taken in the same sequence, the figures for `Cc1ccc(Cn2c(=N)n(CC(O)c3ccc(Cl)c(Cl)c3)c3ccccc32)cc1` (stereo not given) were 99.8% (active) and 98.9%.
Taken in the same sequence, the figures for `CCOC(=O)COc1ccc(S(=O)(=O)N2CCc3ccccc3C2)cc1` were 80.1% (active) and 96.9%.
Take `CCOC(=O)c1c(NC(=O)c2c(F)c(F)c(F)c(F)c2F)sc2c1CCCCC2`: the inhibition runs as follows: under setting [1], 97.9% (active); under setting [2], 96.2%.
As to `CCCOc1ccc(C2Oc3ccc(Br)cc3C=C2[N+](=O)[O-])cc1OC` (stereo not given), the inhibition under setting [1] was 10.3% (active) and the inhibition under setting [2] worked out at 37.5%.
`CCOC(=O)Cn1cc(C#N)c2cccc(CC)c21`: the inhibition by setting is: under setting [1], 14.1% (active); under setting [2], 56.3%.
For `CC1=NN(C(=O)c2cccc(Cl)c2)C(O)(c2ccc(Cl)cc2)C1` (stereo not given) the same measures were 13.7% (active) and 42.4%.
For `Cc1cc(Nc2ccc(Cl)cc2)nc(NCc2ccccc2)n1` the same measures were 87.7% (active) and 79.9%.
Taken in the same sequence, the figures for `Clc1ccc(-c2nnc(SCc3ccon3)o2)c(Cl)c1` were 82.2% (active) and 64.9%.
With `O=C(COc1ccc2c(-c3ccccc3)cc(=O)oc2c1)OC1CCCCC1`, the inhibition runs as follows: under setting [1], 11.7% (active); under setting [2], 53.3%.
Taken in the same sequence, the figures for `CCOC(=O)C1=C(C)N(c2ccc(Br)cc2)C(=O)C1` were 6.73% (inactive) and 8.65%.
On to `O=C(Oc1cccc2cccnc12)c1cc2ccccc2oc1=O`, for which the inhibition by setting is: under setting [1], 99.2% (active); under setting [2], 100%.
For `COC(=O)CSc1nc2c(c(-c3ccc(C)o3)c1C#N)CCCC2` the same measures were 4.49% (inactive) and -17%.
For `O=C(Nc1nnc(-c2ccc3c(c2)CCCC3)o1)c1ccccc1Cl` the same measures were -2.21% (inactive) and -7.28%.
For `O=C(CSc1ccc(Br)cc1)Nc1cccc(Cl)c1` the same measures were 7.93% (inactive) and 16.8%.
With `COc1ccc(-c2nnc(SCC(=O)OC3CCCCC3)o2)cc1OC`, the inhibition by setting is: under setting [1], 50.5% (active); under setting [2], 80.2%.
Taken in the same sequence, the figures for `COC(=O)c1sc(NC(=O)c2c(F)c(F)c(F)c(F)c2F)c(C(N)=O)c1C` were 98.6% (active) and 96.9%.
Taken in the same sequence, the figures for `Cc1cccc(-n2nc([N+](=O)[O-])c(=NCCC3=CCCCC3)n2O)c1` were 101% (active) and 54.8%.
Taken in the same sequence, the figures for `CCOc1ccc(NC(=O)c2c(NC(=O)CNCCN3CCOCC3)sc3c2CCC3)cc1` were 100% (active) and 101%.
Turning to `NNC(=O)c1ccc(-c2ccccc2Cl)o1`, the inhibition was -6.57% (inactive) under setting [1] and 6.08% under setting [2].
Regarding `O=C1NC(=NN=Cc2ccccc2O)SC1Cc1ccc(F)cc1` (stereo not given), the inhibition runs as follows: under setting [1], 99.2% (active); under setting [2], 98.8%.
Taken in the same sequence, the figures for `COc1cccc(N2CCN(Cc3nc(N)nc(Nc4ccc(C)c(Cl)c4)n3)CC2)c1` were 9.68% (inactive) and 23.6%.
For the molecule `CCOc1ccc2c(c1)OC(=Cc1cccc(OCC(=O)OC)c1)C2=O`, the inhibition was 10% (active) under setting [1] and 50.5% under setting [2].
